Rows were chosen to be rich in hits. Some 1.4% of all compounds tested hit in one or more screens of this group.
KCNH2 3.1 inh: KCNH2 3.1 (human) potassium channel inhibition; activity change, % (tested at about 1.8 µM); U2OS KCNH2 3.1, thallium flux FluxOr; stronger effect = lower value; 340,000 compounds, 0.95% hits;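 active = maximum activity change below -70%; inconclusive = maximum activity change from -70% to -50%; inactive = maximum activity change above -50%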;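 also: thallium influx rate constant from kinetic fluorescence after stimulation buffer; % is scaled to controls: 0 for no effect and ±100 for the full control effect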
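Thallium flux read-out: FluxOr dye with Red40 quencher in HBSS/HEPES, 45 min at RT. Rate constants from kinetic reads were normalized to positive and negative DMSO controls. Cells: U2OS virally expressing the 3.1 isoform.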
EPAC1 antag: antagonists of human EPAC1; AID 720709; 360,000 compounds, 0.14% hits; EPAC1 GEF assay, Rap1b-BODIPY-GDP exchange fluorescence; O95398; Potency, µM (titrated, usually from 115 µM), without a hit: top-dose activity change, negative = inhibition, actives largely listed as inhibitors;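 also: potency is read from the fitted curve at half-maximal effect; plate controls were vehicle for no effect and positive control for full effect; nearly all actives have a fitted effect of over 50% in size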
EPAC1 ag: activates human EPAC1 exchange factor | O95398 | EPAC1 agonist qHTS, biochemical assay; response scale: 100% = response to 6.5 mM cAMP | Potency, µM (doses to about 154 µM), inactives show at the highest dose activation, hits mostly activators | 360,000 compounds, 0.073% hits | AID 720707; also: potency is read from the fitted curve at half-maximal effect; nearly all actives have a fitted effect of over 60% in size
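Compounds were pinned as a concentration titration into mixtures of EPAC1 (100 nM), BODIPY-GDP-loaded Rap1B (250 nM) and GDP (50 uM). After 5 min at room temperature, fluorescence was followed for 30 min; activity was scaled to 6.5 mM cAMP.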
hERG WT inh: inhibitors of human wildtype KCNH2 potassium channel | AID 720551 | U2OS, BacMam KCNH2, thallium flux FluxOr; stronger effect = lower value | 340,000 compounds, 0.37% hits | Q12809 | activity change, % at 1.84 µM;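 active = maximum activity change below -70%; inconclusive = maximum activity change between -70% and -50%; inactive = maximum activity change above -50%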; also: % is scaled to controls: 0 for no effect and ±100 for the full control effect
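U2OS cells transduced with wild-type KCNH2 virus are loaded with FluxOr dye for 45 min, and thallium flux is measured in kinetic reads before and after stimulation buffer. Rate constants are normalized to DMSO controls.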
EPAC2 antagonist: blocks human EPAC2 exchange factor; Q8WZA2; EPAC2 GEF exchange of Rap1B-BODIPY-GDP, fluorescence; Potency, µM (top dose mostly 114 µM), for the others: at the highest dose activity, negative = inhibition, hits mostly inhibitors; 360,000 compounds, 0.18% hits; AID 720708; also: potency is read from the fitted curve at half-maximal effect; % is scaled to controls: 0 for no effect and ±100 for the full control effect; nearly all actives have a fitted effect of over 45% in size
EPAC2 ag: agonists of human EPAC2 (RAPGEF4); Potency, µM (highest dose often 154 µM), for the others: top-dose activation, hits mostly activators; Q8WZA2; EPAC2 activation, biochemical qHTS; response scale: 100% = 6.5 mM cAMP response; 360,000 compounds, 0.079% hits; also: potency is read from the fitted curve at half-maximal effect; nearly all actives have a fitted effect of over 50% in size
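EPAC2 (100 nM) mixed with Rap1B loaded with BODIPY-GDP (250 nM) plus 50 uM unlabeled GDP; compounds pinned in, 5 min RT, then read every 5 min for 30 min (ex 480, em 540 nm). Normalized to cAMP control.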
Starred values were filed as active, the others as inactive; ? = inconclusive; . = not tested or not shown; ! = a repeat was not active. Unless noted, calls follow the shape of the dose curve; as a rule, active = well fitted curve in the direction sought with a large enough effect; inconclusive = small, poorly fitted or top-dose-only effect, or another doubt; inactive = no such curve, though single readings can be large; an effect the other way counts as inactive or inconclusive.

SMILES	KCNH2 3.1 inh	EPAC1 antag	EPAC1 ag	hERG WT inh	EPAC2 antagonist	EPAC2 ag
Cc1ccc(C)c(N2CCN(C(=S)Nc3ccc4nc(N5CCN(C)CC5)cc(C)c4c3)CC2)c1	-90*	10%	-6%	-115*	18%	-7%
CC(NCC(=O)Nc1ccccc1C(=O)NC1CC1)c1ccc(S(C)(=O)=O)cc1 (stereo not given)	-26	?	0%	6	3%	8%
CCc1nnc(NC(=O)CSc2nc3ccc(OC)cc3[nH]2)s1	45	-19%	-13%	6	-3%	9%
Cc1ccccc1CN1CCc2c(OCC(=O)N3CCCc4ccccc43)cccc2C1=O	-15	-1%	22%	-123*	-7%	19%
C=CCn1c(=O)/c(=C/c2ccc(Cl)cc2)s/c1=C(\C#N)c1nnc2n1CCCCC2	-87*	8%	-6%	0	-4%	3%
CCCNC(=O)c1ccc(N2CCC3(CC2)CC(c2cccc(Br)c2)=NO3)c([N+](=O)[O-])c1	-80*	-5%	-9%	-129*	12%	-6%
CCCN1CCC(=O)N([C@H](CSc2ccccc2)c2ccccc2)CC1	-94*	3%	-6%	-45	-25%	9%
C=CCOc1ccccc1CN(C(=O)CCl)c1ccc2c(c1)OCO2	-5	-19%	-14%	1	13µM*	10%
C=CCN1C(=O)c2cccc3c(N4CCCCC4)ccc(c23)C1=O	-2	32%	14%	-9	67%	100µM*
O=C1CCCC2=C1C(c1ccc(Br)cc1)c1c([nH]c(=S)[nH]c1=O)N2 (stereo not given)	22	10%	1%	-6	11%	-2%
CSc1ccccc1NC(=O)CSc1nnnn1-c1ccccc1SC	-8	0%	8%	-3	-5%	7%
O=C(Nc1ccccc1N1CCN(C(=O)c2ccccc2)CC1)c1cc(Br)ccc1Cl	-92*	-10%	19%	?	-6%	17%
COc1cc(NC(=O)c2ccc3c(SCC(=O)O)c4c(nc3c2)CCCC4)cc(OC)c1OC	-77*	-9%	5%	.	-14%	9%
CC(=O)c1ccc(N2CCN(C(=O)c3nn(Cc4ccccc4)c(=O)c4ccccc34)CC2)cc1	-86*	-24%	0%	?	9%	3%
CCCCNC(=O)C(NC(=O)c1ccc(-c2ccccc2)cc1)C(=O)c1ccccc1 (stereo not given)	.	21%	-9%	.	-1%	2%
O=[N+]([O-])c1cc2ccccc2c(O)c1O	-11	?	-3%	-2	-17%	-2%
CCCCNC(=O)c1[nH]c(C2CCNCC2)nc1-c1cccc(C(F)(F)F)c1	.	-5%	-6%	.	-3%	0%
CC1CCN(CCCCOc2ccc(C(C)(C)C)cc2)CC1	-75*	4%	-11%	-20	-10%	5%
O=C(COc1ccc(Br)cc1)Nc1ccc(Cc2ccncc2)cc1	-5	?	-6%	2	0%	3%
CCCN1C(=O)c2ccccc2NC1c1ccc(OC)c(CSc2ccccn2)c1 (stereo not given)	4	?	-7%	-6	14µM*	2%
CC(=O)Nc1ccc(S(=O)(=O)Nc2cc(C)cn(Cc3ccccc3)c2=O)cc1	-16	-6%	-2%	0	-6%	-4%
CCC[C@H](CN[C@@H](CNC)[C@H](C)O)NCCc1ccc(OC)cc1	21	1%	-16%	12	5%	11%
COc1ccccc1Oc1ccnc2cc(Cl)ccc12	-17	-17%	-1%	-2	40µM*	6%
COc1ccc(C[C@@H]2CN3C(=NC[C@@H]3C)N2C[C@H](C)NC(=O)CCC2CCCCC2)cc1	-84*	8%	1%	-129*	15%	2%
Cc1ccc(CC(=O)NNC(=O)c2cccs2)cc1C	-6	-4%	7%	-6	12%	5%
SMILES	KCNH2 3.1 inh	EPAC1 antag	EPAC1 ag	hERG WT inh	EPAC2 antagonist	EPAC2 ag
O=C(NCc1ccccc1C(F)(F)F)c1cccc2c1C(=O)c1ccc(N3CCCCC3)cc1S2(=O)=O	-12	3%	14%	-19	2%	100µM*
CCOC(=O)C1CCCCN1S(=O)(=O)c1ccc2c(c1)CC(C)N2C(=O)C1CCC1 (stereo not given)	8	-16%	-3%	1	-8%	6%
COc1cc(CNc2ncnc3c2ncn3[C@H]2CN(Cc3ccncc3)C[C@@H](CO)O2)cc(OC)c1OC	.	3%	-2%	.	0%	6%
O=C(NC1CCCC1)c1cccc2c1C(=O)c1ccc(N3CCCCC3)cc1S2(=O)=O	2	-8%	?	-12	37%	56µM*
O=C(CN1CCN(S(=O)(=O)c2ccc(Br)cc2)CC1)Nc1ccc(F)cc1	-49	-8%	0%	6	-4%	2%
O=C(Cn1c(=O)c2c(ncn2Cc2ccccc2)n(Cc2ccccc2)c1=O)NC1CC1	-90*	5%	-1%	-3	6%	-4%
CCN1CCN(Cc2ccc(NC(=O)c3ccc(C)c(NC(=O)C(=O)c4c[nH]c5ccccc45)c3)cc2C(F)(F)F)CC1	0	?	11%	-132*!	2%	19%
COC(=O)[C@H](CC(C)C)NC(=O)N1CCCCC1	-126*	5%	-3%	0	0%	6%
Cc1cc(S(=O)(=O)N2CCC(NC(=O)C34CC5CC(CC(C5)C3)C4)CC2)ccc1-n1cnnn1	-89*	-12%	4%	11	2%	-10%
O=C(CS(=O)(=O)c1ccccc1)Nc1ccc(Cl)cn1	-3	16%	10%	-12	0%	5%
CCCC(=O)N1CCN(c2ccc([N+](=O)[O-])cc2Cl)CC1	-14	0%	1%	-1	-9%	6%
O=C1c2ccccc2C(c2nnnn2Cc2ccccc2)N1CCc1c[nH]c2ccccc12 (stereo not given)	.	-15%	8%	.	75µM*	10%
Cc1cc2cc(CN(Cc3ccc4c(c3)OCO4)Cc3nnnn3C3CCCC3)c(=O)[nH]c2cc1C	-11	-8%	-1%	2	0%	8%
CC(=O)Nc1ccc(S(=O)(=O)NCC(=O)N2CCN(S(=O)(=O)c3cccs3)CC2)cc1	-101*	8%	9%	2	-3%	9%
COc1ccc(CNCc2ccc3ccccc3c2)c(OC)c1	-98*	10%	0%	7	1%	8%
CC1CCN(c2ccc3c(c2)S(=O)(=O)c2cccc(C(=O)O)c2C3=O)CC1	12	15%	13%	18	10%	6%
CC(Sc1ccc(S(=O)(=O)N(C)C)cn1)C(=O)NC1CCCC1 (stereo not given)	8	5%	-1%	-10	-1%	8%
